Laboratory results reported in PubChem BioAssay (EPA / NIEHS).
Active and inactive are the calls of the source. How the source made its calls: active means hit-call score of the fitted dose curve at least 0.9, where 1 is the maximum; inactive means score below 0.9.

Test: Tanguay_ZF_120hpf_DP24: Oregon State University Tanguay Lab 24 Hour Post-fertilization zebrafish Assay for Delayed Development (AID 2284390)
Protocol: Tanguay_ZF_120hpf is a whole embryo, multiplexed endpoint assay using zebrafish larvae exposed for 120 hours post fertilization on a 96-well plate.Tanguay_ZF_120hpf_DP24 is […] measured or calculated from the Tanguay_ZF_120hpf assay. It is designed to make measurements of zebrafish development as detected with brightfield microscopy of developing zebrafish embryos.Data from the assay component Tanguay_ZF_120hpf_DP24 was analyzed into 1 assay endpoints. This assay endpoint, Tanguay_ZF_120hpf_DP24, was analyzed in the positive analysis fitting direction relative to DMSO as the negative control and baseline of activity. Using a type of morphology reporter, gain-of-signal activity can be used to understand changes in developmentals as they relate to the whole embryo. To generalize the intended target to other relatable targets, this assay endpoint is annotated to the zebrafish development intended target family, where the subfamily is embryonic morphogenesis.
Zebrafish husbandry: Tropical 5D wild-type adult zebrafish were housed in at an approximate density of 1000 per 100 gallon tank at the Sinnhuber Aquatic Research Laboratory, Oregon State University, Corvallis, OR. Each tank was kept at standard laboratory conditions of 28C on a 14-h light/10-h dark photoperiod in fish water consisting of reverse osmosis water supplemented with a commercially available salt (Instant Ocean). Spawning funnels were placed into the tanks the night prior, and embryos were collected and staged. To increase bioavailability, the chorion was enzymatically removed using pronase (63.6mg/ml, >/= 3.5U/mg, Sigma-Aldrich: P5147) at 4 hours post fertilization (hpf) using a custom automated dechorionator.Chemical exposures: Six hpf dechorionated embryos were placed 1 embryo per well in a 96-well plate prefilled with 90 ul of EM using automated embryo placement systems (AEPS). Ten microliters of each row of dilution plate 2 was added to 2 exposure plates. The final DMSO concentration used was 0.64% (vol/vol). Thirty-two embryos were also exposed to 5uM trimethyltin chloride (positive control). Plates were sealed to prevent evaporation and foil covered to reduce light exposure and kept in a 28C incubator. Embryos were statically exposed until 120 hpf. At 24 hpf, embryos were assessed for photomotor response using a custom photomotor response analysis tool (PRAT) and for developmental toxicity endpoints (MO24: mortality at 24 hpf, DP: developmental progression, SM: spontaneous movement, and NC: notochord distortion). At 120 hpf, locomotor activity was measured using Viewpoint Zebralab and assessed for 13 endpoints. Zebrafish acquisition and analysis program (ZAAP), a custom program designed to inventory, acquire, and manage zebrafish data, was used to collect developmental endpoints as either present or absent (i.e., binary responses were recorded). If mortality occurred for an embryo (at either 24 or 120 hpf), the non-mortality endpoints were not measured.

Row | SMILES | outcome | AC50
1 | OCC(F)(F)C(F)(F)C(F)(F)F | inactive | 
2 | COC(=O)CCC(F)(F)C(F)(F)C(F)(F)C(F)(F)F | inactive | 
3 | OCC(F)(F)C(F)(F)C(F)(F)C(F)(F)C(F)(F)C(F)(F)F | inactive | 
4 | C=C(C)C(=O)OCCC(F)(F)C(F)(F)C(F)(F)C(F)(F)C(F)(C(F)(F)F)C(F)(F)F | inactive | 
5 | FC(F)(F)C(F)(F)C(F)(F)C(F)(F)C(F)(F)CCI | inactive | 
6 | C=CC(F)(F)C(F)(F)C(F)(F)C(F)(F)C(F)(F)C(F)(F)C(F)(F)C(F)(F)F | inactive | 
7 | OCCCC(F)(F)C(F)(F)C(F)(F)C(F)(F)C(F)(F)C(F)(F)C(F)(F)F | inactive | 
8 | O=C(O)C(F)(F)C(F)(F)C(F)(F)C(F)(F)F | inactive | 
9 | NC(=O)C(F)(F)C(F)(F)C(F)(F)C(F)(F)F | inactive | 
10 | O=C(O)C(F)(F)C(F)(F)C(F)(F)C(F)(F)C(F)(F)C(F)(F)C(F)(F)C(F)(F)Cl | inactive | 
11 | O=C(O)C(F)(F)C(F)(F)C(F)(F)C(F)(F)C(F)(F)C(F)(F)C(F)(F)C(F)(F)C(F)(F)C(F)(F)C(F)(F)C(F)(F)C(F)(F)F | inactive | 
12 | O=C(O)C=C(C(F)(F)F)C(F)(F)F | inactive | 
13 | O=C(O)C(F)(OC(F)(F)C(F)(OC(F)(F)C(F)(OC(F)(F)C(F)(F)C(F)(F)F)C(F)(F)F)C(F)(F)F)C(F)(F)F (stereo not given) | inactive | 
14 | FC(F)(F)C(F)(F)CNCC(F)(F)C(F)(F)F | inactive | 
15 | O=C(O)C(F)(OC(F)(F)C(F)(OC(F)(F)C(F)(F)C(F)(F)F)C(F)(F)F)C(F)(F)F (stereo not given) | inactive | 
16 | FC(F)(F)C(F)(F)C(F)(F)C(F)(F)C(F)(F)C(F)(F)C(F)(F)I | inactive | 
17 | OCCCC(F)(F)C(F)(F)C(F)(F)F | inactive | 
18 | CCO[Si](CCC(F)(F)C(F)(F)C(F)(F)C(F)(F)C(F)(F)C(F)(F)F)(OCC)OCC | inactive | 
19 | FC(F)(F)C(F)(F)C(F)(F)C(F)(F)C(F)(F)C(F)(F)C(F)(F)Br | inactive | 
20 | O=C(O)C(F)(F)C(F)(F)C(F)(F)C(F)(F)C(F)(F)C(F)(F)C(F)(F)C(F)(F)C(F)(F)C(F)(F)C(F)(F)C(F)(F)F | inactive | 

Row | SMILES | outcome | AC50
21 | FC(F)(F)C(F)(F)C(F)(F)C(F)(F)C(F)(F)C(F)(F)CC1CO1 (stereo not given) | inactive | 
22 | OCC(F)(F)C(F)(F)C(F)(F)C(F)F | inactive | 
23 | C=CC(=O)OCC(F)(F)C(F)(F)C(F)(F)C(F)(F)C(F)(F)C(F)(F)C(F)(F)F | inactive | 
24 | O=C(O)C(F)(F)C(F)(F)C(F)(F)C(F)(F)C(F)(F)C(F)(F)C(F)(F)C(F)(F)C(F)(F)C(F)F | inactive | 
25 | FC(F)(F)C(F)(F)C(F)(F)C(F)(F)CCI | inactive | 
26 | N=C(N)C(F)(F)C(F)(F)C(F)(F)C(F)(F)C(F)(F)C(F)(F)C(F)(F)F | inactive | 
27 | C=CC(F)(F)C(F)(F)C(F)(F)C(F)(F)C(F)(F)C(F)(F)C(F)(F)C(F)(F)C=C | inactive | 
28 | O=C(O)C(F)(F)C(F)(F)C(F)F | inactive | 
29 | OCC(F)(F)C(F)(F)C(F)(F)C(F)(F)C(F)(F)C(F)F | inactive | 
30 | FC(F)(F)C(F)(F)C(F)(F)C(F)(F)C(F)(F)C(F)(F)C(F)(F)C(F)(F)F | inactive | 
31 | O=P(O)(O)OCCC(F)(F)C(F)(F)C(F)(F)C(F)(F)C(F)(F)C(F)(F)F |  | 57.9 µM (active)
32 | CCCCCCCCC(F)(F)C(F)(F)C(F)(F)C(F)(F)C(F)(F)C(F)(F)F | inactive | 
33 | Cc1ccc(S(=O)(=O)OCC(F)(F)C(F)(F)C(F)(F)C(F)(F)C(F)(F)C(F)F)cc1 | inactive | 
34 | CC(C)(C)C(=O)CC(=O)C(F)(F)C(F)(F)C(F)(F)F | inactive | 
35 | C=CC(=O)OCC(F)(F)C(F)(F)C(F)(F)C(F)(F)COC(=O)C=C |  | 28.1 µM (active)
36 | O=C(O)C(F)(F)C(F)(F)OC(F)(F)F | inactive | 
37 | O=C(O)C(F)(F)C(F)(F)C(F)(F)F | inactive | 
38 | FC1CC(F)(F)C(F)(F)C1(F)F (stereo not given) | inactive | 
39 | FC(F)(F)C(F)(F)C(F)(F)CI | inactive | 
40 | O=S(=O)(OCC(F)F)C(F)(F)F | inactive | 
